Screens deposited in PubChem BioAssay by National Center for Advancing Translational Sciences (NCATS).
This is a sample that favours compounds with a hit; in the whole collection about 18% have one here.
VDR inhibitor = vitamin D3 receptor (human) inhibition. P11473. VDR-SRC2-3 peptide fluorescence polarization, 2 h. Potency, µM, inactives show max response, negative = inhibition, hits mostly inhibitors. hit rate 0.93% among 400,000. AID 504847
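Signal is fluorescence polarization, reporting how far test compounds block the interaction of VDR with the SRC2-3 coregulator peptide after a 2 h room-temperature incubation.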
DT40 TDP1 CPT = DT40-hTDP1 cell growth loss with CPT; chicken DT40 Tdp1-/-;hTDP1 cells + 20 nM CPT, ATP luminescence, 48 h; hit rate 12% among 420,000; Potency, µM (titrated, usually from 46.2 µM), without a hit: at the highest dose activity change, negative = growth inhibition, hits mostly inhibitors; AID 686979; also: nearly all actives have a fitted effect of over 55% in size
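Cell growth measured by CellTiter-Glo luminescence after a minimum 48 h, 37 C compound exposure with 20 nM CPT in Tdp1-knockout DT40 cells stably expressing hTDP1, seeded 400/well; qHTS titration format.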
PLK1 PBD block = PLK1 (human) polo-box domain binding inhibition; P53350; AID 720504; Potency, µM, for the others: max response, negative = inhibition, actives largely listed as inhibitors; Plk1 PBD binding of FITC phosphopeptide, fluorescence polarization; hit rate 2.8% among 360,000; also: series mostly up to about 57 µM; nearly all actives have a fitted effect of over 65% in size
DT40 TDP1 no CPT = qHTS for Inhibitors of human tyrosyl-DNA phosphodiesterase 1 (TDP1): qHTS in cells in absence of CPT. Potency, µM (titrated, usually from 46.2 µM), without a hit: top-dose activity change, negative = growth inhibition, usual class: inhibitors. DT40 Tdp1-/- hTDP1 cells, no CPT, ATP luminescence, 48 h. AID 686978, 2013. hit rate 15% among 420,000; also: nearly all actives have a fitted effect of over 55% in size
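No-CPT arm: Tdp1-/-;hTDP1 DT40 cells (400/well) plus compounds, incubated ≥48 hr at 37 °C. Readout CellTiter-Glo luminescence.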
TDP1 inh = TDP1 (human) enzyme inhibition | Q9NUW8 | AID 485290 | Potency, µM (top dose mostly 130 µM), for inactives: top-dose activity change, negative = inhibition, hits mostly inhibitors | hit rate 0.28% among 350,000 | recombinant TDP1, AlphaScreen DNA substrate cleavage; also: nearly all actives have a fitted effect of over 40% in size
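Here, a 5' biotin and 3' phosphotyrosine-FITC DNA oligonucleotide reports Tdp1 activity: intact substrate bridges AlphaScreen beads, while cleavage leaves a 3' phosphate and drops signal. All incubations at room temperature.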
KAT2A inh = GCN5L2 (KAT2A) acetyltransferase inhibition. GCN5L2 HAT assay, ThioGlo1 CoA-SH fluorescence. Q92830. Potency, µM (series often up to 58.9 µM), inactives show at the highest dose activity change, negative = inhibition, actives largely listed as inhibitors. hit rate 0.21% among 390,000
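qHTS, 1536-well. 20nM enzyme, pH 7.5 HEPES/EDTA/Tween-20 buffer; 15 min compound preinc., RT. Start: 75uM H3(1-25), 70uM AcCoA, 50uM ThioGlo1. Read Ex340/Em540 at t=0 (autofluorescence flag) and t=20 min.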
An asterisk follows results filed as active; ? = inconclusive; / = no result given; [ ] = another dose, or the depositor's remark. Calls follow the shape of the dose curve; as a rule, active = well fitted curve in the direction sought with a large enough effect; inconclusive = small, poorly fitted or top-dose-only effect, or another doubt; inactive = no such curve, though single readings can be large; an effect the other way counts as inactive or inconclusive. % is scaled to controls: 0 for no effect and ±100 for the full control effect; potency is read from the fitted curve at half-maximal effect.

SMILES	VDR inhibitor	DT40 TDP1 CPT	PLK1 PBD block	DT40 TDP1 no CPT	TDP1 inh	KAT2A inh
CC[N+]1(CC)CCC(=C(c2ccccc2)c2ccccc2)C1C (stereo not drawn)	/	5.3µM*	/	3.3µM*	/	/
Cc1ccc2nc(Cl)c3cc(C(=O)NC4CCCCC4)sc3c2c1	-17%	9%	/	-22%	-1%	1%
CCc1ccc(NC(=O)CSc2nc3cc(C(=O)OC)ccc3c(=O)n2Cc2ccco2)cc1	?	16µM*	-9%	10µM*	-6%	?
COc1ccc(Nc2nc(-c3cccs3)nc3ccccc23)cc1S(=O)(=O)N1CCOCC1	3%	18µM*	0%	3.3µM*	/	/
COc1cccc(/C=C/C(=O)OCC(=O)c2c[nH]c3ccccc23)c1	3%	-10%	1%	1%	2%	-9%
CCn1c(=O)cc(OCC(=O)N2CCN(C(=O)c3ccco3)CC2)c2ccccc21	-7%	?	3%	-21%	2%	-9%
c1ccc2sc(NC3=NCN(CC4CCCO4)CN3)nc2c1 (stereo not drawn)	2%	4%	-5%	8%	-4%	0%
C=CCc1cccc(Cl)c1OCCCNC1CCCC1	-3%	23µM*	-8%	18µM*	/	-3%
CCCCCCN(C(=O)CCCN1C(=O)NC(c2ccc(-c3ccccc3)cc2)C(C(=O)OCc2ccccc2)=C1C)C(C)C(=O)NCCCC (stereo not drawn)	-18%	?	-6%	16µM*	1%[56.1 µM]	-13%
COc1ccc(CCNC(=O)CCCn2c(=O)c3ccccc3n(Cc3cccc(Cl)c3)c2=O)cc1OC	7%	?	/	?	1%	-5%
Cc1cc(C(=O)N/N=C/c2cccc([N+](=O)[O-])c2)c(C)o1	-12%	-19%	-2%	-12%	-2%	-7%
CCN(CC)S(=O)(=O)c1ccc(O)c(NC(=O)c2ccc(N3CCOCC3)c([N+](=O)[O-])c2)c1	?	?	21µM*	-22%	-1%	-10%
COCOCCn1cc(CN2CCS(=O)(=O)N(Cc3ccc(-c4ccc(F)nc4)cc3)C(CC(C)C)C2=O)nn1 (stereo not drawn)	/	?	-24%	?	/	/
CCCCN(CC)C(=O)Cn1ncc2c3ccccc3n(CCC)c2c1=O	-1%	?	0%	23µM*	2%	0%
O=[N+]([O-])c1nn(-c2ccc(Cl)cc2)n(O)c1=NCc1ccccc1	?	10µM*	-7%	?	8%	-4%
Cn1c2cc(Br)sc2c2cnn(Cc3ccc(F)cc3)c(=O)c21	/	/	/	/	/	-6%
COc1ccc(N2CCN(C(=O)c3cc(=O)c4cc(C)cc(C)c4o3)CC2)cc1	-15%	13µM*	-20%	?	/	-19%
CCc1ccc(CN(C(=O)c2oc3ccccc3c2C)C2CCS(=O)(=O)C2)cc1 (stereo not drawn)	15%	?	-4%	18µM*	/	-12%
COc1ccc(NC(=O)[C@@H]2CC=C[C@@H]3CCN(C4CC4)C(=O)[C@@H]32)cc1	/	-6%	/	0%	/	/
COc1ccc(Cl)cc1NC(=O)[C@H]1O[C@@H]2OC(C)(C)O[C@@H]2[C@H]2OC(C)(C)O[C@H]21	21%	?	/	?	5%	-12%
CCCn1nnnc1NC(=O)COc1ccc(CC)cc1	-6%	1%	-2%	-6%	8%	-9%
C[C@@H]1CCC[C@H](C)N1Cc1nc(Cc2ccccc2Cl)no1	8%	15µM*	-14%	?	3%	0%
Cc1ccc(-c2ccc(CN3C(C(C)C)C(=O)N(Cc4cn(CC5CCCCC5)nn4)CCS3(=O)=O)cc2)cc1 (stereo not drawn)	/	12µM*	-14%	8.2µM*	/	/
CN(CC(=O)Nc1ccc(C(N)=O)cc1)CC(=O)Nc1ccccc1Cl	0%	1%	-4%	13%	6%	2%
CN1c2ccsc2/C(=N/Nc2ccc(F)cc2)CS1(=O)=O	-8%	2.1µM*	27µM*	2.6µM*	9%	-10%
SMILES	VDR inhibitor	DT40 TDP1 CPT	PLK1 PBD block	DT40 TDP1 no CPT	TDP1 inh	KAT2A inh
C=Cc1ccc(Cn2c(C)c(C(=O)NCc3ccc4c(c3)OCCO4)sc2=O)cc1	/	?	-3%	10µM*	/	/
Cc1ccc(C)c(S(=O)(=O)N2CCN(C(=O)c3cccn3C)CC2)c1	-1%	5%	0%	-9%	2%	-20%
O=C(NCc1ccccc1)C(=O)Nc1c2c(nn1-c1ccccc1)CSC2	25%	16µM*	/	18µM*	8%	-5%
Cc1nn2c(=O)cc(COC(=O)COc3ccccc3C)nc2s1	1%	-8%	/	-1%	3%	0%
Cc1ccc(-c2nc(CS(=O)(=O)CC(=O)N3CCN(c4ccccc4)CC3)c(C)o2)cc1	6%	?	/	23µM*	12%	-3%
CCOc1ccc(CC(=O)NCCc2sc3nc(-c4ccc(F)cc4)nn3c2C)cc1	2%	?	/	?	0%	-2%
CCC/C=C/c1ccc(CN2C(CC(C)C)C(=O)N(Cc3cn(CC4CCCCC4)nn3)CCS2(=O)=O)cc1 (stereo not drawn)	/	?	-7%	23µM*	/	/
COc1cccc(CSc2nc3cc(C(=O)NC4CCCC4)ccc3c(=O)n2Cc2ccccc2)c1	15%	?	/	?	2%	3%
Cc1c(C(=O)N(Cc2cccc(Br)c2)C2CCS(=O)(=O)C2)oc2ccccc12 (stereo not drawn)	-19%	?	-12%	21µM*	3%	0%
COc1ccc(OC)c(C=C2CCc3ccccc3C2=O)c1	/	21µM*	-10%	?	/	/
CC(=O)NC1Sc2ccccc2N=C1c1ccccc1 (stereo not drawn)	79µM*	?	19µM*	?	10%	-22%
CCOc1ccc(CNC(=O)C2CCN(Cc3cc4ccccc4n3Cc3ccccc3C)CC2)cc1	13%	13µM*	/	23µM*	2%	2%
CCC(=O)N1CCc2cc(Br)cc(S(=O)(=O)N3CCN(c4cccc(Cl)c4)CC3)c21	-11%	2%	/	-14%	0%	2%
